# Data: publication PMC5540273 (PLoS ONE, 2017)
# Read-outs that look alike come from different tables or passages of the source.
# Assays:
# DYRK1B = settings: n = 1
# DYRK2 = settings: concentration: 1 μM,replicates: in singlicate; n = 1
# EGFR = settings: concentration: 1 μM,replicates: in singlicate; n = 1
# EIF2AK1 = settings: concentration: 1 μM,replicates: in singlicate; n = 1
# EPHA1 = settings: concentration: 1 μM,replicates: in singlicate; n = 1
# EPHA2 = settings: concentration: 1 μM,replicates: in singlicate; n = 1
# EPHA3 = settings: concentration: 1 μM,replicates: in singlicate; n = 1
# EPHA4 = settings: concentration: 1 μM,replicates: in singlicate; n = 1
# EPHA5 = settings: concentration: 1 μM,replicates: in singlicate; n = 1
# EPHA6 = settings: n = 1
# EPHA7 = settings: concentration: 1 μM,replicates: in singlicate; n = 1
# EPHA8 = settings: concentration: 1 μM,replicates: in singlicate; n = 1
# EPHB1 = settings: concentration: 1 μM,replicates: in singlicate; n = 1
# EPHB2 = settings: concentration: 1 μM,replicates: in singlicate; n = 1
# EPHB3 = settings: concentration: 1 μM,replicates: in singlicate; n = 1
# EPHB4 = settings: concentration: 1 μM,replicates: in singlicate; n = 1
# EPHB6 = settings: concentration: 1 μM,replicates: in singlicate; n = 1
# ERBB2 = settings: concentration: 1 μM,replicates: in singlicate; n = 1
# ERBB3 = settings: concentration: 1 μM,replicates: in singlicate; n = 1
# ERBB4 = settings: concentration: 1 μM,replicates: in singlicate; n = 1
# [1] = concentration: 1 μM,replicates: in singlicate
# 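Note: KINOMEscan kinase panel screen.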
structure (smiles),measurement,setting,value
CN(c1ccc2c(c1)nc(NCc1ccc(F)cc1)n2C)c1ccnc(Nc2ccc(CS(C)(=O)=O)cc2)n1.Cl [GW813244],%Inh,DYRK1B; [1],4%
same,%Inh,DYRK2,30%
same,%Inh,EGFR,18%
same,%Inh,EIF2AK1,0%
same,%Inh,EPHA1,0%
same,%Inh,EPHA2,12%
same,%Inh,EPHA3,5%
same,%Inh,EPHA4,20%
same,%Inh,EPHA5,0%
same,%Inh,EPHA6; [1],23%
same,%Inh,EPHA7,0%
same,%Inh,EPHA8,49%
same,%Inh,EPHB1,9%
same,%Inh,EPHB2,23%
same,%Inh,EPHB3,5%
same,%Inh,EPHB4,0%
same,%Inh,EPHB6,78%
same,%Inh,ERBB2,17%
same,%Inh,ERBB3,0%
same,%Inh,ERBB4,19%
COc1cccc(OC)c1C(=O)Nc1cccc(-c2nn3ccccc3c2-c2ccnc(Nc3cccc(F)c3)n2)c1 [GSK361065],%Inh,DYRK1B; 1 µM,24%
same,%Inh,DYRK2,0%
same,%Inh,EGFR,91.7%
same,%Inh,EIF2AK1,0%
same,%Inh,EPHA1,4%
same,%Inh,EPHA2,11%
same,%Inh,EPHA3,0%
same,%Inh,EPHA4,0%
same,%Inh,EPHA5,11%
same,%Inh,EPHA6; 1 µM,11%
same,%Inh,EPHA7,14%
same,%Inh,EPHA8,17%
same,%Inh,EPHB1,100%
same,%Inh,EPHB2,0%
same,%Inh,EPHB3,8%
same,%Inh,EPHB4,8%
same,%Inh,EPHB6,42%
same,%Inh,ERBB2,61%
same,%Inh,ERBB3,0%
same,%Inh,ERBB4,84%
NC(=O)c1ccc(-c2cc3ncnc(SCC(=O)O)c3s2)cc1,%Inh,DYRK1B; [1],57%
same,%Inh,DYRK2,47%
same,%Inh,EGFR,0%
same,%Inh,EIF2AK1,0%
same,%Inh,EPHA1,0%
same,%Inh,EPHA2,0%
same,%Inh,EPHA3,0%
same,%Inh,EPHA4,17%
same,%Inh,EPHA5,0%
same,%Inh,EPHA6; [1],21%
same,%Inh,EPHA7,0%
same,%Inh,EPHA8,0%
same,%Inh,EPHB1,0%
same,%Inh,EPHB2,0%
same,%Inh,EPHB3,26%
same,%Inh,EPHB4,1%
same,%Inh,EPHB6,62%
same,%Inh,ERBB2,33%
same,%Inh,ERBB3,0%
same,%Inh,ERBB4,10%
Cn1ccc2ncnc(Oc3ccc(NC(=O)Nc4cccc(C(F)(F)F)c4)c(F)c3)c21,%Inh,DYRK1B; [1],0%
same,%Inh,DYRK2,0%
same,%Inh,EGFR,12%
same,%Inh,EIF2AK1,0%
same,%Inh,EPHA1,51%
same,%Inh,EPHA2,94.6%
same,%Inh,EPHA3,58%
same,%Inh,EPHA4,85%
same,%Inh,EPHA5,85%
same,%Inh,EPHA6; [1],97.7%
same,%Inh,EPHA7,93.8%
same,%Inh,EPHA8,98.8%
same,%Inh,EPHB1,80%
same,%Inh,EPHB2,90.6%
same,%Inh,EPHB3,74%
same,%Inh,EPHB4,81%
same,%Inh,EPHB6,97.6%
same,%Inh,ERBB2,10%
same,%Inh,ERBB3,24%
same,%Inh,ERBB4,2%
C[C@@H]1CNc2c(sc3ccc4nc(-c5ccncc5)ccc4c23)C(=O)N1,%Inh,DYRK1B; [1],88%
same,%Inh,DYRK2,18%
same,%Inh,EGFR,0%
same,%Inh,EIF2AK1,12%
same,%Inh,EPHA1,7%
same,%Inh,EPHA2,0%
same,%Inh,EPHA3,0%
same,%Inh,EPHA4,15%
same,%Inh,EPHA5,1%
same,%Inh,EPHA6; [1],11%
same,%Inh,EPHA7,0%
same,%Inh,EPHA8,0%
same,%Inh,EPHB1,0%
same,%Inh,EPHB2,0%
same,%Inh,EPHB3,20%
same,%Inh,EPHB4,17%
same,%Inh,EPHB6,18%
same,%Inh,ERBB2,14%
same,%Inh,ERBB3,10%
same,%Inh,ERBB4,0%
C[C@@H](Oc1cc(-n2cnc3cc(-c4ccncc4)ccc32)sc1C(N)=O)c1ccccc1Cl [GSK479719],%Inh,DYRK1B; [1],18%
same,%Inh,DYRK2,31%
same,%Inh,EGFR,28%
same,%Inh,EIF2AK1,18%
same,%Inh,EPHA1,0%
same,%Inh,EPHA2,29%
same,%Inh,EPHA3,100%
same,%Inh,EPHA4,21%
same,%Inh,EPHA5,0%
same,%Inh,EPHA6; [1],29%
same,%Inh,EPHA7,8%
same,%Inh,EPHA8,15%
same,%Inh,EPHB1,9%
same,%Inh,EPHB2,0%
same,%Inh,EPHB3,18%
same,%Inh,EPHB4,12%
same,%Inh,EPHB6,0%
same,%Inh,ERBB2,0%
same,%Inh,ERBB3,0%
same,%Inh,ERBB4,0%
